# Screening results: PubChem BioAssay, several laboratories
# GDH-TPI counter-1: GDH-TPI coupling enzyme inhibitors, primary screen, artefact control for M. tuberculosis FBA inhibitor project, biochemical, absorbance, full deck. GDH-TPI coupled enzyme counterscreen, NADH absorbance. AID 588335, 2011. 360,000 compounds, 1.2% hits. inhibition, % at 4.8 µM; in the data active = inhibition above about 30%;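 note: 0% = DMSO wells and 100% = wells lacking the enzyme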
# Vc quorum ag: inducers of Vibrio cholerae quorum light production without autoinducers, primary screen, BH1578 luxS cqsA deficient, single point | V. cholerae BH1578 lux reporter, luminescence, 6 h | activation, % at 18.7 µM | 350,000 compounds, 0.16% hits; in the data active = activation mostly above about 9.7%, no sharp cut-off
# FBA Mtb inh: Mtb FBA enzyme inhibitors, primary screen, biochemical, fluorescence, strain H37Rv; purified M. tuberculosis FBA, fluorescence read-out; Fructose-bisphosphate aldolase (Mycobacterium tuberculosis (strain ATCC 25618 / H37Rv)), …; 360,000 compounds, 2.3% hits; inhibition, % at 1 µM; AID 588726, 2011;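 note: 0% = vehicle and 100% = reference inhibitor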
# Target sequence (P9WQA3 whole entry, looked up): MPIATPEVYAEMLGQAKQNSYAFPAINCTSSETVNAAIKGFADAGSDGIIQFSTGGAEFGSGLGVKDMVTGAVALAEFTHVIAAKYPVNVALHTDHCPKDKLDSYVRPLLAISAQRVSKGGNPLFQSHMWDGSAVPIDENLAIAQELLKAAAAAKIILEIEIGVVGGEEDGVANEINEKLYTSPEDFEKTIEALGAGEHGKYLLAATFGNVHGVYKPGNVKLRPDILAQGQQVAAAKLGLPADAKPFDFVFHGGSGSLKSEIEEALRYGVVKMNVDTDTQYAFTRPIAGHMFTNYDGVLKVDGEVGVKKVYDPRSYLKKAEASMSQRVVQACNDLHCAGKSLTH
# CCHFV vOTU inh: CCHFV vOTU protease inhibitors, primary screen, biochemical, Pep-AMC substrate, fluorescence; Crimean-Congo hemorrhagic fever virus L polyprotein viral ovarian tumor (vOTU) protease …; inhibition, % at 11.5 µM; 370,000 compounds, 0.55% hits; AID 651958, 2012; in the data active = inhibition above about 30%; note: 0% = vehicle wells with enzyme and 100% = no enzyme wells
# Mtb FBA confirm: M. tuberculosis aldolase blockers, biochemical, fluorescence, strain H37Rv, confirmation. inhibition, % at 1 µM. 5,600 compounds, 78% hits. purified M. tuberculosis FBA, fluorescence read-out. shares compounds with FBA Mtb inh;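 note: 0% = vehicle wells and 100% = reference inhibitor wells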
# GDH-TPI counter-2: GDH-TPI coupling enzyme inhibitors, artefact control for M. tuberculosis FBA inhibitor project, biochemical, fluorescence, high throughput; shares compounds with FBA Mtb inh; GDH-TPI coupled enzyme counterscreen; inhibition, % at 1 µM; 5,600 compounds, 81% hits; AID 652141, 2013; in the data active = inhibition above about 10%
# GDH-TPI DR: GDH-TPI coupling enzyme inhibitors, dose response, artefact control for M. tuberculosis FBA inhibitor project, biochemical, fluorescence, IC50; AID 652145, 2013; shares compounds with FBA Mtb inh; IC50, µM; GDH-TPI coupled enzyme assay, artifact counterscreen; 170 compounds, 79% hits; call rule not given here
# * = called active by the depositor; i = inactive; . = no result given; + = active, no number. This is a sample that favours compounds with a hit; in the whole collection about 3.9% have one here. Cut-off read from the data, not from the text of the source, unless noted: active = inhibition above about 27%; inactive = the rest.
SMILES,GDH-TPI counter-1,Vc quorum ag,FBA Mtb inh,CCHFV vOTU inh,Mtb FBA confirm,GDH-TPI counter-2,others
COC(=O)C1CCN(CCCOc2ccc(CN3CCN(c4ccc([N+](=O)[O-])cc4)CC3)cc2)CC1,5.7,-0.4,-4.7,6.2,.,.,
CCN(CC)CCN(Cc1cc2cc3c(cc2[nH]c1=O)OCO3)C(=S)NCC1CCCO1 (stereo not given),17.0,-0.6,56.4*,-48.5,94.7*,69.6*,
CCOC(=O)c1cnc(-c2ccccc2)nc1C(F)(F)F,2.4,-0.3,5.9,-6.6,.,.,
CC(=O)NC(Cc1ccccc1)C(=O)N1CCN(C(=O)c2ccco2)CC1 (stereo not given),2.6,i,0.6,.,.,.,
Cc1ccc(C)c(NC(=O)CN(C)C(=O)c2cc(C3CC3)nn2-c2ccccc2)c1,13.7,i,-1.7,12.5,.,.,
Cc1noc(NS(=O)(=O)c2ccc(N/C=C\C(=O)c3ccncc3)cc2)c1C,19.6,-0.7,-2.3,8.3,.,.,
Cc1cc(=O)oc2cc(OC(=O)c3ccccc3)ccc12,3.9,-0.3,74.9*,-163.2,+,+,
COc1ccc(COCC(O)CN2CCC(CN3C(=O)c4cccc5cccc(c45)C3=O)CC2)cc1OC (stereo not given),14.4,-0.4,30.4*,-0.2,-1.0,-2.3,
COc1ccc(C(=O)OCC(=O)NCC2CCCO2)cc1 (stereo not given),1.0,0.6,1.7,-9.6,.,.,
O=C(Nc1nc2ncccn2c1-c1ccc(F)c(F)c1)C1CC1,.,.,.,-45.4,.,.,
Cc1cccc2c1-c1sc(C(=O)N3CCc4ccccc4C3)cc1CO2,-1.4,-0.1,41.1*,-45.8,59.1*,40.9*,
Cc1cccc(OC(C)C(=O)Nc2ccc(S(=O)(=O)N3CCCC3)cc2)c1 (stereo not given),3.1,-0.2,4.0,-9.7,.,.,
Cc1ccccc1N(C(=O)c1snc(C(N)=O)c1N)C(C(=O)NC1CCCC1)c1ccco1 (stereo not given),10.3,-0.3,37.0*,-29.2,134.0*,98.4*,
CCn1cc(-c2cc(C(=O)O)c3ccccc3n2)cn1,3.1,i,53.8*,-36.5,59.7*,44.5*,
CCOC(=O)C1CCN(S(=O)(=O)c2ccc3c4c(cccc24)C(=O)N3)CC1,4.1,-0.4,40.9*,.,+,+,
Cc1cc(=O)oc(C)c1C(=O)NCCc1ccccc1,3.5,-0.4,2.3,-1.9,.,.,
Nc1nccc(/C=C/c2ccc(Cl)cc2)n1,19.2,-0.6,30.1*,-39.5,84.0*,49.2*,
COc1cc(C(=O)NCCCNc2nc3cc(C)cc(C)c3cc2C#N)cc(OC)c1OC,13.8,-0.4,32.0*,-3.5,84.9*,54.9*,
O=C(Nc1cccs1)Nc1c(F)cc(F)cc1Br,7.0,-0.3,-2.3,10.3,.,.,
CCNC(=O)Nc1cc(OC)c(OC)cc1C(=O)O,19.8,i,45.2*,-8.4,89.2*,78.4*,
COCCCn1c(C(=O)NCCC2=CCCCC2)cc2c(=O)n3ccccc3nc21,2.4,-0.2,47.2*,-60.4,47.5*,35.7*,
Cc1oc(-c2cccs2)nc1CS(=O)CC(=O)NCc1ccc2c(c1)OCO2 (stereo not given),10.1,0.5,-0.2,6.3,.,.,
COc1ccccc1NS(=O)(=O)c1ccc(C(=O)NCC(c2ccco2)N(C)C)cc1 (stereo not given),7.5,0.0,10.9,1.0,.,.,
COc1ccc2nc3oc(C(=O)N4CCC5(CC4)OCCO5)cc3cc2c1,13.1,i,50.0*,-24.8,187.0*,156.3*,
COc1cc(-c2nc(-c3ccccc3)c(-c3ccc(F)cc3)[nH]2)cc2c1OCO2,8.4,-0.4,30.7*,-8.5,102.7*,70.7*,
CCOC(=O)c1cc(-c2cccc(C(F)(F)F)c2)nc2nc(SC)[nH]c(=O)c12,-0.4,i,3.9,-3.7,.,.,
COc1ccc(-c2nc(-c3ccccc3)c(-c3cccs3)[nH]2)cc1OC,19.7,3.3,49.5*,-15.1,2.8,-6.2,
CCCCn1c(=O)[nH]c(=O)c2c(C(=O)OCC)cc(-c3cccs3)nc21,4.5,-0.3,69.3*,-52.4,11.9,7.5,GDH-TPI DR=1.26*
